± gives the standard deviation.

The first experiment concerns MILI (PIWIL2) piRISC loaded with L1MC piRNA (26 nt). As to the kind of experiment: pre-steady-state target cleavage rate (min^-1); guide: L1MC piRNA 5'p-UAACUAAAUACUAUGCAAGCUGUAGG; MIWI and MILI are mouse PIWI proteins and EfPiwi is from a freshwater sponge; tags in brackets are library labels; higher = faster piRNA-guided slicing of the target. Particulars: auxiliary factor: 500 nM mouse GTSF1. The procedure: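 Cleave-'n-Seq: a library of target RNAs (target site embedded in constant flanks, ACAGCATTCCGCGTTAGTGATATCCG... 5' flank; DNA-blocked outside the site) at 0.1 nM was incubated with 1 nM active mouse MILI or MIWI piRISC (synthetic 5'-monophosphorylated piRNA guide) with or without 500 nM mouse GTSF1 at 33 °C for 1 min to 16 h. Uncleaved targets were sequenced and normalised to non-target controls, and the pooled three trials were fitted to a burst-and-steady-state model to give the pre-steady-state cleavage rate (min^-1; k3 is constrained to at most 1e-4). Sequence is the target site only; target names encode pairing extent (gX:gY) and contiguous / 1-mismatch / 2-mismatch / bulge geometry. Fits with R² ≤ 0 are excluded.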
As to UCCUGGAUGUCGAAGCAUAGUAUUUACUUA, the “pre-steady-state target cleavage rate” value came out at 0.00488 ± 0.0029.

As for UCCUGCAACAGGUUGCAUAGUAUUUAGUUA, the “pre-steady-state target cleavage rate” value turned out to be 0.248 ± 0.022.

For the sequence UCCUGGUACAGCUUGCUUUGUAUUUAGUUA, the “pre-steady-state target cleavage rate” value was 0.123 ± 0.017.

As for UCCUCCUAGUCCUUGCAUAGUAUUUAGAAA, the “pre-steady-state target cleavage rate” value worked out at 0.0654 ± 0.017.

As to UCCUCCAACAGCUUGGAUAGUAUUUAGUUA, the “pre-steady-state target cleavage rate” value stood at 0.269 ± 0.0097.

With UCCUGGAUGAGCGUUGCAUAGUAUUUAGUUA, the “pre-steady-state target cleavage rate” value is 0.192 ± 0.017.

In the case of UCCUGGAUCAGCUUGCAUAGUAUUUAGGUA, the “pre-steady-state target cleavage rate” value came to 0.0936 ± 0.021.

In the case of UCCUGCUACAGCUUGCUUAGUAUUUAGUAA, the “pre-steady-state target cleavage rate” value amounted to 0.119 ± 0.015.

As to UCCUGGAUGUCGAUGCUUAGUAUUUAGUAA, the “pre-steady-state target cleavage rate” value was 0.0164 ± 0.0045.

For the sequence UCCUGGUACAGCUUGCAUAGUAUUUAGUAA, the “pre-steady-state target cleavage rate” value was determined as 0.283 ± 0.036.

On to UCCUGGAUGUCGUUGCAUAUUAUUUAGUUA, for which the “pre-steady-state target cleavage rate” value stood at 0.0246 ± 0.0061.

As for UCCUGCGUACAGCUUGCAUAGUAUUUAGUUA, the “pre-steady-state target cleavage rate” value was 0.314 ± 0.021.

Consider UCCUGGAUGGGCUUGCAUAGUAUUUAGUUA, for which the “pre-steady-state target cleavage rate” value worked out at 0.17 ± 0.021.

UCCUCCUACAGCUUGCAUAGUAUUAUCUAA: the “pre-steady-state target cleavage rate” value is 0.187 ± 0.045.

Consider UCCUCCUACAGCAUGCAUAGUAUUAAGUUA, for which the “pre-steady-state target cleavage rate” value stood at 0.2 ± 0.023.

For the sequence UCCUGGUACACCUUGCAUAGUAAUUAGUUA, the “pre-steady-state target cleavage rate” value amounted to 0.491 ± 0.14.

As to UCCUGCUACACUUGCAUAGUAUUUAGUUA, the “pre-steady-state target cleavage rate” value stood at 0.268 ± 0.021.

On to UCCUGGAUCAGCUUGCAUAGUAAUAAGUUA, for which the “pre-steady-state target cleavage rate” value stood at 0.189 ± 0.019.

For the sequence UCCUGGAUGAGCCUGCAUAGUAUUUAGUUA, the “pre-steady-state target cleavage rate” value was determined as 0.157 ± 0.019.

Take UCCUCCUACAGCAUGCUUAGUAUUUAGUUA: the “pre-steady-state target cleavage rate” value was found to be 0.206 ± 0.015.

UCCUGGAUGUCGUAGCAUAGUAUAUAGUUA: the “pre-steady-state target cleavage rate” value was 0.0653 ± 0.016.

The experiment is the same for the next values; noted with them: auxiliary factor: none (no GTSF1).
Regarding UCCUGGAUGUCGAACGAGUAGUAUUUAGUUA, the “pre-steady-state target cleavage rate” value was less than 0.0001.

Consider UCCUGCAACAGGUUGCAUAGUAUUUAGUUA, for which the “pre-steady-state target cleavage rate” value was 0.00771 ± 0.0033.

With UCCUGGUACAGCUUGCUUUGUAUUUAGUUA, the “pre-steady-state target cleavage rate” value came out at 0.0068 ± 0.0025.

On to UCCUCCAACAGCUUGGAUAGUAUUUAGUUA, for which the “pre-steady-state target cleavage rate” value stood at 0.00646 ± 0.0021.

UCCUGGAUGAGCGUUGCAUAGUAUUUAGUUA: the “pre-steady-state target cleavage rate” value is 0.00904 ± 0.0031.

On to UCCUGGAUCAGCUUGCAUAGUAUUUAGGUA, for which the “pre-steady-state target cleavage rate” value stood at 0.00336 ± 0.0026.

As for UCCUGCUACAGCUUGCUUAGUAUUUAGUAA, the “pre-steady-state target cleavage rate” value is 0.00316 ± 0.0023.

UCCUGGUACAGCUUGCAUAGUAUUUAGUAA: the “pre-steady-state target cleavage rate” value is 0.00667 ± 0.0024.

For UCCUGGAUGUCGUUGCAUAUUAUUUAGUUA, the “pre-steady-state target cleavage rate” value came to 0.00364 ± 0.0023.

UCCUGCGUACAGCUUGCAUAGUAUUUAGUUA: the “pre-steady-state target cleavage rate” value was determined as 0.0109 ± 0.0033.

Regarding UCCUGGAUGGGCUUGCAUAGUAUUUAGUUA, the “pre-steady-state target cleavage rate” value stood at 0.0171 ± 0.0035.

On to UCCUCCUACAGCAUGCAUAGUAUUAAGUUA, for which the “pre-steady-state target cleavage rate” value worked out at 0.00348 ± 0.0026.

Regarding UCCUGGUACACCUUGCAUAGUAAUUAGUUA, the “pre-steady-state target cleavage rate” value worked out at 0.00374 ± 0.0032.

For the sequence UCCUGCUACACUUGCAUAGUAUUUAGUUA, the “pre-steady-state target cleavage rate” value was determined as 0.00611 ± 0.0023.

As for UCCUGGAUCAGCUUGCAUAGUAAUAAGUUA, the “pre-steady-state target cleavage rate” value is 0.00409 ± 0.0028.

As to UCCUGGAUGAGCCUGCAUAGUAUUUAGUUA, the “pre-steady-state target cleavage rate” value is 0.00748 ± 0.0033.

With UCCUCCUACAGCAUGCUUAGUAUUUAGUUA, the “pre-steady-state target cleavage rate” value was 0.00645 ± 0.0024.

Take UCCUGGAUGUCGUAGCAUAGUAUAUAGUUA: the “pre-steady-state target cleavage rate” value is 0.0048 ± 0.0023.

Source of the values: the supplement of paper PMC10338343.
